Out of some 330,000 compounds screened, about 1,900 (0.58%) were called active. Inconclusive results (about 4%) are left out. Rule as the data show it: inconclusive = inhibition above about 70% without an active follow-up result; inactive = below that. Only a sample is shown. Results with a measured potency or affinity are listed apart.

The test in a line: M. tuberculosis growth inhibition, HTS (AID 449762).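 Also: bacterial growth assessed after seven days of incubation.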 Conditions: M. tuberculosis H37Rv growth inhibition, 7H9 media; at 25 µM; hits give high values.
As a reminder, the inhibition is the drop in the measured response relative to a control, in per cent. For the compound `CCOC(=O)N1CCc2c(sc(NC(C)=O)c2C(N)=O)C1`, the inhibition was -2.99% (inactive).
As to `CCOC(=O)N1CCc2c(sc(NC(=O)C3=COCCO3)c2C(N)=O)C1`, the inhibition was -6.06% (inactive).
The result for `CCOc1ccccc1NC(=O)COC(=O)CC(NC(N)=O)c1ccc(Cl)cc1` (configuration not stated) reads 3.03% (inactive).
To `CCc1c(C)sc2nc3c(C(=O)N4CCOCC4)cc(C(=O)c4ccccc4O)cn3c(=O)c12` belongs 51.4% (inactive); to `COC(=O)c1cc(C(=O)c2cc(F)ccc2O)cn2c(=O)c3c(C)c(C)sc3nc12`, 3.12% (inactive).
The result for `CC(=NCc1cccnc1)c1c(O)n(-c2ccccc2)c(=O)[nH]c1=O` reads -3.76% (inactive).
Take `COC(=O)c1cc(-c2ccc(OC)cc2)n[nH]1`: the inhibition is -1.36% (inactive).
The result for `COc1ccc(O)c(-c2cc(-c3ccc(F)cc3)n[nH]2)c1` reads 0.76% (inactive); that for `Cc1nc(SCc2c(F)cccc2Cl)n[nH]1`, -11.2% (inactive); that for `CCSC(=Nc1ccccc1)Nc1ccccc1`, -1.05% (inactive).
The result for `COc1ccc(C(CC(=O)NC(C)c2ccc(-c3ccccc3)cc2)NC(C)=O)cc1` (configuration not stated) reads 3.36% (inactive); that for `Cc1nnc(N/N=C/c2c(O)n(-c3cccc(C(F)(F)F)c3)c(=O)c3ccccc23)[nH]c1=O`, 3.05% (inactive).
The result for `Cc1cc(=O)[nH]c(N/N=C/c2c(O)n(-c3ccccc3)c(=O)c3ccccc23)n1` reads 31.9% (inactive).
With `CNS(=O)(=O)c1ccc2c(c1)oc(=O)c1cc(S(=O)(=O)NC)ccc12`, the inhibition was -1.49% (inactive).
To `Cn1c(=N)n(CC(=O)c2cccs2)c2ccccc21` belongs -0.34% (inactive).
On to `COc1ccc(-c2ccnc3nc(N4CCOCC4)nn23)cc1`, for which the inhibition is 1.34% (inactive).
The result for `c1ccc(-c2ccnc3nc(N4CCN(c5ccccc5)CC4)nn23)cc1` reads -7.9% (inactive); that for `C[C@H]1CN([C@@H](C)CO)C(=O)Cc2cc(NS(C)(=O)=O)ccc2O[C@@H]1CN(C)Cc1ccc(Cl)c(Cl)c1`, 4.73% (inactive).
As to `COc1ccc(C2=Nn3c(nnc3-c3ccccc3Cl)SC2)cc1OC1CCCC1`, the inhibition is 51.6% (inactive).
The result for `COc1ccc(C2=Nn3c(nnc3-c3ccccc3OC)SC2)cc1OC1CCCC1` reads 63.1% (inactive); that for `COc1ccccc1OP(=O)(Nc1cccnc1)Oc1ccccc1OC`, -4.39% (inactive); that for `CCN1CCN(Cc2c(OC)ccc3ccccc23)CC1`, 5.17% (inactive).
To `C[C@H]1COC(=O)[C@H](Cc2ccc(F)cc2)CC/C=C/C[C@@H](CC(=O)N[C@@H](CO)Cc2ccccc2)C(=O)N1` belongs 7.3% (inactive).
The result for `CCOc1ccc(C(=O)NCC(=O)N2CCC(C)CC2)cc1OCC` reads -0.53% (inactive); that for `Fc1ccc(NC(=S)Nc2cccc(Cl)c2)cc1`, 21.8% (inactive); that for `Cc1csc(NC(=O)Nc2cccc(Cl)c2)n1`, -2.56% (inactive).
Consider `CSc1ncccc1C(=O)OCC(=O)N1CCc2ccccc21`, for which the inhibition is -3.03% (inactive).
The result for `O=C(OCC(=O)N1CCc2ccccc21)c1cccnc1Cl` reads -2.8% (inactive); that for `CC1CCCC(NC(=O)COC(=O)COc2ccc(Br)cc2)C1C` (configuration not stated), 10.5% (inactive); that for `C/C(CCC12CC3CC(CC(C3)C1)C2)=N\NC(N)=S`, -13.2% (inactive).
To `C/C(=N\NC(N)=S)C12CC3CC(CC(C3)C1)C2` belongs -3.2% (inactive); to `COc1ccc(/C=C/C(=O)N(CC(C)C)C2CCS(=O)(=O)C2)cc1` (configuration not stated), 3.62% (inactive).
For the compound `O=C(NCC1CCCO1)C1CC(=O)N(C2CCCCCC2)C1` (configuration not stated), the inhibition is 5.65% (inactive).
For the compound `CCOc1ccc(NC(=O)c2ccc(OC)cc2)cc1`, the inhibition was -11.8% (inactive).
The result for `CCOC(=O)CSc1ncc(OC)c(Sc2ccc(Cl)cc2)n1` reads 0.98% (inactive); that for `COc1ccc(NC(=O)c2ccc(-n3cccn3)nc2)cc1`, -16.3% (inactive); that for `CCOC(=O)C(C)Sc1ncc(OC)c(Sc2ccc(Cl)cc2)n1` (configuration not stated), 2.61% (inactive).
The result for `CC1Cc2ccccc2N1C(=O)CN(C)CC(=O)Nc1ccc(F)cc1` (configuration not stated) reads -2.83% (inactive); that for `CC(=O)c1cccc(N(C(=O)c2ccco2)C(C(=O)NC2CCCC2)c2ccccc2F)c1` (configuration not stated), 3.81% (inactive).
The result for `CCCCn1c(N)c(N(CCC(C)C)C(=O)C2CCN(C(=O)c3ccccc3C)CC2)c(=O)[nH]c1=O` reads -4.26% (inactive).
Regarding `COc1cc(NC(=O)C2CCCN(S(=O)(=O)c3ccc4[nH]c(=O)ccc4c3)C2)cc(OC)c1` (configuration not stated), the inhibition was -0.31% (inactive).
The result for `NC(=O)c1cc([N+](=O)[O-])ccc1NCc1cccnc1` reads -8.59% (inactive); that for `CCOC(=O)c1ccccc1C(=O)OCC`, 7.16% (inactive); that for `O=C1C(Nc2ccccc2)=C(N2CCCCC2)C(=O)c2ccccc21`, 30.1% (inactive).
Regarding `Cc1ccc(NC2=C(N3CCCCC3)C(=O)c3ccccc3C2=O)cc1`, the inhibition was -7.72% (inactive).
The result for `Cc1ccc(CN(C(=O)c2ccco2)C2CCS(=O)(=O)C2)cc1` (configuration not stated) reads -3.45% (inactive); that for `CCCN1C(=O)C2(OCCO2)c2cc(Cl)ccc21`, 3.45% (inactive).
To `COC(=O)c1ccccc1NC(=O)COC(=O)c1ccccc1N=Nc1ccc(N(C)C)cc1` belongs 5.14% (inactive); to `CN(C)c1ccc(N=Nc2ccccc2C(=O)OCC(=O)N2CCCCCC2)cc1`, 11.9% (inactive).
Turning to `Clc1ccc(-c2cn3c(n2)SCC3)cc1`, the inhibition was 9.61% (inactive).
The result for `CCSc1ncc(/C=N/Nc2ccc([N+](=O)[O-])cc2)n1C` reads -1.1% (inactive); that for `CCSc1ncc(/C=N/Nc2ccc(F)cc2)n1C`, -4.38% (inactive).
To `Cc1cc(C(=O)NNC(=O)c2cccc(C(F)(F)F)c2)no1` belongs -7.27% (inactive).
Take `CCOc1ccc(C(=O)NC(C)(C)CC)cc1`: the inhibition was 26.1% (inactive).
To `CCCOc1ccc(C(=O)CCN2CCCCC2)cc1` belongs 23.5% (inactive).
The result for `CCOc1ccc(C(=O)CCN2CCCCC2)cc1` reads 42.5% (inactive); that for `Cc1ccc(-c2nc(S(=O)(=O)c3ccc(C)cc3)c(SCC(=O)NCC3CCCO3)o2)cc1` (configuration not stated), 8.98% (inactive); that for `CC(=O)c1ccc(NC(=O)CCc2nc3sc4c(c3c(=O)[nH]2)CCCC4)cc1`, 16.8% (inactive).
To `COc1ccc(NC(=S)NC(=O)c2cncc(Br)c2)cc1` belongs -11.5% (inactive).
With `CCn1cc(Br)c(C(=O)NC(=S)Nc2ccc(C(=O)OC)cc2)n1`, the inhibition was 9.85% (inactive).
To `CCn1cc(Br)c(C(=O)Nc2ccc(OC)cc2)n1` belongs -0.58% (inactive); to `CC(C)OC(=O)c1ccc(NC(=O)c2cncc(Br)c2)cc1`, 33% (inactive).

The values above are taken from PubChem BioAssay AID449762 (Southern Research Specialized Biocontainment Screening …, 2010).
